Experimental data taken from PubChem BioAssay AID1159580 (chemical genetic matrix, 2015).
About 2,000 (36%) of roughly 5,500 compounds were called active. Another 18% or so got no clear call; they are omitted. Cut-off read from the data, not from the text of the source: active = normalized growth mostly below about 0.91 (no sharp cut-off); inconclusive = no clear call, values can overlap the other calls; inactive = mostly above about 0.92. Some of the results follow.

Experiment: chemical genetic growth profiling, strain panel (AID 1159580);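 note: tested at 20 µM; growth read once vehicle control cultures reached saturation at 30 °C; 1 = growth at the plate median or of vehicle wells; lower values mean less growth of the strain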
Conditions: S. cerevisiae deletion strains, growth OD

Measured: normalized growth

CC(=O)O[C@@H]1c2c(ccc3ccc(=O)oc23)OC(C)(C)[C@@H]1OC(=O)CC(C)C
active: locus YDR137W, strain rgp1, active compounds read low 0.796 | locus YDR392W, strain spt3, active compounds read low 0.591 | locus YLR262C, strain YPT6 (second series), active compounds read low 0.794 | locus YNL071W, strain lat1, active compounds read low 0.882
inactive: locus YAL021C, strain ccr4, active compounds read low 1.03 | locus YAL026C, strain drs2, active compounds read low 0.993 | locus YAL030W, strain snc1, active compounds read low 1 | locus YBL061C, strain skt5, active compounds read low 0.992 | locus YBR009C, strain hhf1, active compounds read low 1.05 | locus YBR021W, strain FUR4, active compounds read low 1.02 | locus YBR023C, strain chs3, active compounds read low 0.991 | locus YBR171W, strain sec66, active compounds read low 0.974 | locus YBR229C, strain ROT2, active compounds read low 0.993 | locus YBR231C, strain swc5, active compounds read low 1 | locus YBR279W, strain paf1, active compounds read low 1.02 | locus YCL011C, strain gbp2, active compounds read low 1.01 | locus YCL016C, strain dcc1, active compounds read low 1 | locus YCL029C, strain bik1, active compounds read low 1.03 | locus YCL061C, strain MRC1, active compounds read low 1 | locus YCL069W, strain vba3, active compounds read low 1.01 | locus YCR088W, strain abp1, active compounds read low 0.997 | locus YDL005C, strain med2, active compounds read low 0.995 | locus YDL035C, strain GPR1, active compounds read low 1.01 | locus YDL040C, strain nat1, active compounds read low 1.01 | locus YDL074C, strain BRE1, active compounds read low 1.01 | locus YDL101C, strain DUN1, active compounds read low 1 | locus YDL134C, strain PPH21, active compounds read low 0.977 | locus YDL185W, strain tfp1, active compounds read low 1.03 | locus YDL192W, strain arf1, active compounds read low 1 | locus YDR001C, strain nth1, active compounds read low 1.01 | locus YDR069C, strain doa4, active compounds read low 1 | locus YDR101C, strain arx1, active compounds read low 1.05 | locus YDR159W, strain sac3, active compounds read low 0.974 | locus YDR162C, strain NBP2, active compounds read low 0.976 | locus YDR195W, strain ref2 1.07 | locus YDR297W, strain sur2, active compounds read low 0.994 | locus YDR318W, strain mcm21, active compounds read low 0.978 | locus YDR334W, strain swr1, active compounds read low 1.01 | locus YDR335W, strain msn5, active compounds read low 1.02 | locus YDR388W, active compounds read low 1.01 | locus YDR502C, strain sam2, active compounds read low 1 | locus YEL003W, strain gim4, active compounds read low 1.02 | locus YEL037C, strain rad23, active compounds read low 1.01 | locus YEL061C, strain CIN8 (second series), active compounds read low 1.01 | locus YEL061C, strain CIN8, active compounds read low 0.978 | locus YER015W, strain faa2, active compounds read low 1.01 | locus YER016W, strain bim1, active compounds read low 0.995 | locus YER110C, active compounds read low 1.03 | locus YER111C, strain swi4, active compounds read low 1 | locus YER155C, strain BEM2 (second series), active compounds read low 0.972 | locus YER155C, strain BEM2, active compounds read low 1 | locus YER167W, strain BCK2, active compounds read low 1 | locus YFR010W, strain ubp6, active compounds read low 1.03 | locus YGL078C, strain dbp3, active compounds read low 1.02 | locus YGL086W, strain mad1, active compounds read low 1.03 | locus YGL167C, strain pmr1, active compounds read low 0.989 | locus YGL173C, strain kem1, active compounds read low 0.987 | locus YGL227W, strain vid30, active compounds read low 1 | locus YGL240W, strain doc1, active compounds read low 1.02 | locus YGL248W, strain PDE1, active compounds read low 0.994 | locus YGL253W, strain hxk2, active compounds read low 0.986 | locus YGR078C, strain PAC10, active compounds read low 1 | locus YGR135W, strain pre9, active compounds read low 1 | locus YGR252W, strain gcn5, active compounds read low 1 | locus YHR013C, strain ard1, active compounds read low 1.01 | locus YHR027C, strain rpn1, active compounds read low 0.999 | locus YHR030C, strain SLT2, active compounds read low 0.988 | locus YHR079C, strain IRE1 (second series), active compounds read low 1.01 | locus YHR094C, strain hxt1, active compounds read low 1.01 | locus YHR129C, strain ARP1, active compounds read low 0.993 | locus YHR142W, strain chs7, active compounds read low 0.99 | locus YHR200W, strain rpn10, active compounds read low 1.03 | locus YIL066C, strain RNR3, active compounds read low 0.982 | locus YIL073C, strain SPO22, active compounds read low 1.01 | locus YIL125W, strain kgd1, active compounds read low 1.02 | locus YIR030C, strain dcg1, active compounds read low 1 | locus YJL092W, strain hpr5, active compounds read low 0.998 | locus YJL095W, strain BCK1 (second series), active compounds read low 0.995 | locus YJL095W, strain BCK1, active compounds read low 0.94 | locus YJL115W, strain asf1, active compounds read low 1.01 | locus YJL129C, strain trk1, active compounds read low 0.918 | locus YJL134W, strain LCB3, active compounds read low 0.994 | locus YJL154C, strain vps35, active compounds read low 1.01 | locus YJL164C, strain tpk1, active compounds read low 1.02 | locus YJL166W, strain qcr8, active compounds read low 0.961 | locus YJL168C, strain set2, active compounds read low 1.02 | locus YJL187C, strain SWE1 (second series), active compounds read low 1 | locus YJL187C, strain SWE1, active compounds read low 0.996 | locus YJR043C, strain POL32, active compounds read low 1.03 | locus YKL009W, strain mrt4, active compounds read low 1.01 | locus YKL068W, active compounds read low 0.996 | locus YKL085W, strain MDH1 (second series), active compounds read low 0.988 | locus YKL085W, strain MDH1, active compounds read low 0.988 | locus YKL160W, strain elf1, active compounds read low 0.928 | locus YKL190W, strain CNB1, active compounds read low 0.989 | locus YKR001C, strain vps1, active compounds read low 1.01 | locus YKR026C, strain gcn3, active compounds read low 0.998 | locus YKR091W, strain srl3, active compounds read low 0.997 | locus YLL001W, strain dnm1, active compounds read low 0.957 | locus YLL026W, active compounds read low 1 | locus YLL041C, strain sdh2, active compounds read low 1 | locus YLR027C, strain aat2, active compounds read low 0.999 | locus YLR039C, strain RIC1, active compounds read low 0.921 | locus YLR058C, strain SHM2, active compounds read low 0.982 | locus YLR102C, strain apc9, active compounds read low 1.01 | locus YLR221C, strain rsa3, active compounds read low 0.979 | locus YLR258W, strain gsy2, active compounds read low 1.01 | locus YLR262C, strain YPT6, active compounds read low 0.889 | locus YLR268W, strain sec22, active compounds read low 1.03 | locus YLR320W, strain mms22, active compounds read low 0.918 | locus YLR330W, strain CHS5, active compounds read low 1 | locus YLR342W, strain FKS1 (second series), active compounds read low 1 | locus YLR342W, strain FKS1, active compounds read low 0.98 | locus YLR357W, strain rsc2, active compounds read low 1.07 | locus YLR370C, strain arc18, active compounds read low 1 | locus YLR371W, strain rom2, active compounds read low 1.02 | locus YLR384C, strain iki3, active compounds read low 1.01 | locus YLR418C, strain cdc73, active compounds read low 0.947 | locus YML016C, strain PPZ1, active compounds read low 0.992 | locus YML032C, strain rad52, active compounds read low 0.992 | locus YML120C, strain ndi1, active compounds read low 0.989 | locus YML124C, strain tub3, active compounds read low 1 | locus YMR058W, strain fet3, active compounds read low 1 | locus YMR078C, strain ctf18, active compounds read low 1 | locus YMR125W, strain sto1, active compounds read low 0.976 | locus YMR129W, active compounds read low 1 | locus YMR205C, strain PFK2, active compounds read low 0.878 | locus YMR223W, strain ubp8, active compounds read low 0.986 | locus YMR231W, strain pep5, active compounds read low 1 | locus YMR263W, strain SAP30, active compounds read low 0.996 | locus YMR307W, strain GAS1, active compounds read low 0.848 | locus YNL067W, strain RPL9B, active compounds read low 0.998 | locus YNL209W, strain ssb2, active compounds read low 1.01 | locus YNL233W, strain BNI4, active compounds read low 1.02 | locus YNL248C, strain rpa49, active compounds read low 0.952 | locus YNL250W, strain rad50, active compounds read low 1.02 | locus YNL271C, strain bni1, active compounds read low 0.999 | locus YNL298W, strain CLA4, active compounds read low 1.02 | locus YNL307C, strain MCK1, active compounds read low 1.01 | locus YNL322C, strain KRE1 (second series), active compounds read low 1.01 | locus YNL322C, strain KRE1, active compounds read low 0.995 | locus YNR049C, strain mso1, active compounds read low 1.01 | locus YNR052C, strain pop2, active compounds read low 1 | locus YOL012C, strain htz1 0.997 | locus YOL147C, strain pex11, active compounds read low 1 | locus YOR001W, strain rrp6, active compounds read low 1.03 | locus YOR061W, strain CKA2, active compounds read low 0.985 | locus YOR069W, strain VPS5, active compounds read low 0.992 | locus YOR070C, strain gyp1, active compounds read low 1 | locus YOR080W, strain dia2, active compounds read low 1.02 | locus YOR083W, strain WHI5, active compounds read low 0.949 | locus YOR106W, strain vam3, active compounds read low 0.968 | locus YOR136W, strain idh2, active compounds read low 1.03 | locus YOR144C, strain elg1, active compounds read low 1.01 | locus YOR184W, strain ser1, active compounds read low 0.921 | locus YOR265W, strain rbl2, active compounds read low 1.01 | locus YOR270C, strain vph1, active compounds read low 0.883 | locus YOR290C, strain snf2, active compounds read low 1 | locus YOR316C, strain cot1, active compounds read low 1.01 | locus YPL051W, strain arl3, active compounds read low 0.951 | locus YPL078C, strain atp4, active compounds read low 0.93 | locus YPL106C, strain sse1, active compounds read low 1.06 | locus YPL240C, strain hsp82, active compounds read low 1 | locus YPL241C, strain CIN2, active compounds read low 0.973 | locus YPR119W, strain clb2, active compounds read low 1 | locus YPR141C, strain kar3, active compounds read low 0.994 | locus YPR163C, strain tif3, active compounds read low 1.01 | locus YPR167C, strain met16, active compounds read low 1.01 | strain wtn01, active compounds read low 1.04
